Measured values reported in PubChem BioAssay (NCI).
The panel holds about 79,000 compounds, 15% with a hit somewhere; the sample as a whole holds those more often. Cut-off read from the data, not from the text of the source: active = growth inhibition above about 70%; inactive = the rest.

Legend:
[1] = NCI Yeast Anticancer Drug Screen. Data for the rad50 strain (AID 155);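 note: 0% = growth of vehicle-only cultures of the same strain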; conditions: S. cerevisiae rad50 strain growth inhibition; at 50.0 µM; hits give high values
Procedure, shortened: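 DNA repair mutant yeast, compound exposure, growth read-out; inhibition is taken relative to vehicle.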

[2] = NCI Yeast Anticancer Drug Screen. Data for the mec2-1 strain (AID 157); conditions: S. cerevisiae mec2-1 strain, at 50.0 µM, hits give high values
Procedure, shortened: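 mec2-1 yeast strain, carrying an alteration in DNA damage repair or cell cycle control, was exposed to compounds; growth inhibition was measured relative to vehicle-treated controls.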

[3] = NCI Yeast Anticancer Drug Screen. Data for the sgs1 mgt1 strain (AID 161);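 note: 0% = growth of cultures given vehicle only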; conditions: S. cerevisiae sgs1 mgt1 strain, at 50.0 µM, hits give high values
Procedure, shortened: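 Percent growth inhibition was derived by comparing compound-exposed mutant yeast with vehicle-exposed cultures. The strain carries alterations in DNA damage repair.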

[4] = NCI Yeast Anticancer Drug Screen. Data for the cln2 rad14 strain (AID 165);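 note: 0% = growth equal to vehicle treated cultures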; conditions: S. cerevisiae cln2 rad14 strain, at 50.0 µM, hits give high values
Procedure, shortened: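 Yeast carrying cln2 and rad14 alterations (cell cycle control and DNA damage repair) were exposed to compounds. Growth inhibition was measured against vehicle-treated controls.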

[5] = NCI Yeast Anticancer Drug Screen. Data for the bub3 strain (AID 167); conditions: S. cerevisiae bub3 mutant strain, at 50.0 µM, hits give high values
Procedure, shortened: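 In this screen, a yeast mutant lacking normal mitotic checkpoint function is challenged with compound. Relative growth versus vehicle gives the inhibition value.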

[6] = NCI Yeast Anticancer Drug Screen. Data for the mlh1 rad18 strain (AID 175); conditions: S. cerevisiae mlh1 rad18 strain growth inhibition; at 50.0 µM; hits give high values
Procedure, shortened: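 Growth inhibition of the yeast strain was measured after compound exposure and expressed relative to vehicle-treated controls. The strain carries defined defects in DNA damage repair.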

Measured: growth inhibition

COc1ccc(Cl)cc1NC(=O)c1cccc(Cl)c1
inactive: [1] 18.8% | [2] 16.9% | [3] 7.8% | [4] 10.9% | [5] 30.1% | [6] -0.3%

O=C(/C=C/c1cccs1)c1ccc([N+](=O)[O-])cc1
inactive: [1] -59% | [2] -58.7% | [3] -27.6% | [4] -6.3% | [5] -23.1% | [6] -21.6%

CC1=NNC(=O)C1
inactive: [1] 4.65% | [2] -0.4% | [3] -8.1% | [4] -14.8% | [5] -3.2% | [6] 2.9%

CCCCCCCCCCCCCCCO
inactive: [1] 0.45% | [2] -20.4% | [3] -2.45% | [4] -7.35% | [5] -7.25% | [6] 8.4%

O=C(CC(=O)N(C(=O)/C=C\c1ccccc1)c1ccc(Cl)cc1)N1N=C(c2ccccc2)C(N=Nc2cccc([N+](=O)[O-])c2)C1=O (stereo unspecified)
inactive: [1] 7.5% | [2] 3.45% | [3] 9.5% | [4] 1.75% | [5] 14.7% | [6] 5.5%

O=C1OCC(CN2CCC(n3c(=O)[nH]c4ccccc43)CC2)=C1c1ccccc1
inactive: [1] -12.2% | [2] -4.65% | [3] -7.15% | [4] -25.7% | [5] -10.6% | [6] -35.9%

Cc1ccc(N=C(NN(C)C)C(c2ccccc2)c2ccccc2)cc1
inactive: [1] 2.55% | [2] -20.1% | [3] 7.95% | [4] -18.9% | [5] 15.4% | [6] -14.2%

COC(=O)/C=C/c1ccccc1
inactive: [1] 17.4% | [2] -14.3% | [3] -15.6% | [4] -1.2% | [5] -27.9% | [6] 19.4%

COc1ccc(C2c3cc4c(cc3OC(N3CCOCC3)C2C)OCO4)cc1 (stereo unspecified)
inactive: [1] -12.4% | [2] -22.1% | [3] -20.2% | [4] -3.95% | [5] -32.9% | [6] -57.2%

C=CCSc1nc2ccc(NC(C)=O)cc2s1
inactive: [1] 42.8% | [2] 10.2% | [3] 7.8% | [4] 19.3% | [5] 20% | [6] 16.7%

CC(=O)c1sc2c(c1OC(=O)c1cccs1)c(=O)n(-c1ccccc1)c(=S)n2-c1ccccc1
inactive: [1] 22.2% | [2] -4.25% | [3] 10.3% | [4] -15.1% | [5] 23.4% | [6] 3.9%

CC(=O)OCC1OC(n2cc(F)c(=O)[nH]c2=O)C(OC(C)=O)C1OC(C)=O (stereo unspecified)
inactive: [1] 28.9% | [2] 3.2% | [3] -13.1% | [4] 43.2% | [5] -16.4% | [6] -26.4%

O=C(Nc1ccc(Cl)cc1)Nc1ccc(Cl)nn1
inactive: [1] -29.2% | [2] 7.85% | [3] -10.1% | [4] -39.8% | [5] -6.8% | [6] -1.85%

Cc1cccc2nc(-c3ccccn3)n(CCc3ccccn3)c12
inactive: [1] -5.2% | [2] 5.35% | [3] 1.65% | [4] -18.5% | [5] -8.2% | [6] 17.2%

O=C(NCCCl)Nc1ccc2c(c1)CCC2
inactive: [1] 1.55% | [2] 3.3% | [3] 1.55% | [4] -10.8% | [5] 10.8% | [6] 6.7%

COc1ccccc1/C=C1\CCC(CCN(C)C)(C2=CCCC2)C1=O (stereo unspecified)
inactive: [1] -3.05% | [2] -11.8% | [3] -27.5% | [4] 11.1% | [5] -17.7% | [6] 24.4%

NC(=O)C12CC3CC(CC(Br)(C3)C1)C2
inactive: [1] -7.9% | [2] -6.85% | [3] -8.25% | [4] 16.2% | [5] 2.5% | [6] -7.1%

CN(C)C(=O)/C=C/C(=O)O (tested in a mixture with another compound)
inactive: [1] -1.25% | [2] -10.3% | [3] 6.9% | [4] 7.65% | [5] 16.8% | [6] -20.8%

NS(=O)(=O)c1ccccc1
inactive: [1] 25.2% | [2] 18.9% | [3] 7.95% | [4] -28.4% | [5] 12.4% | [6] 15.4%

O=C(c1ccccc1)C1C(/C=C/c2ccccc2)C(C(=O)c2ccccc2)C1/C=C/c1ccccc1 (stereo unspecified)
inactive: [1] 41.2% | [2] -7.1% | [3] 11.8% | [4] 0.4% | [5] -4.5% | [6] 3.25%

CC(C#N)(CCl)OS(=O)(=O)CCCl (stereo unspecified)
inactive: [1] 37.4% | [2] 21.4% | [3] 6.4% | [4] 16.9% | [5] 48.7% | [6] 25.4%
